Results on 38 molecules are retold here after PubChem BioAssay (NCATS).

Structures are written as SMILES. Inconclusive results are not listed. The source made the active and inactive calls. The call rests on the fitted dose curve; in most records, active means well fitted curve in the direction sought with a large enough effect; inconclusive means small, poorly fitted or top-dose-only effect, or another doubt; inactive means no such curve, though single readings can be large; an effect the other way counts as inactive or inconclusive.

Sequence of Transient receptor potential cation channel subfamily V member 1 (Homo sapiens) (Q8NER1 whole entry, looked up): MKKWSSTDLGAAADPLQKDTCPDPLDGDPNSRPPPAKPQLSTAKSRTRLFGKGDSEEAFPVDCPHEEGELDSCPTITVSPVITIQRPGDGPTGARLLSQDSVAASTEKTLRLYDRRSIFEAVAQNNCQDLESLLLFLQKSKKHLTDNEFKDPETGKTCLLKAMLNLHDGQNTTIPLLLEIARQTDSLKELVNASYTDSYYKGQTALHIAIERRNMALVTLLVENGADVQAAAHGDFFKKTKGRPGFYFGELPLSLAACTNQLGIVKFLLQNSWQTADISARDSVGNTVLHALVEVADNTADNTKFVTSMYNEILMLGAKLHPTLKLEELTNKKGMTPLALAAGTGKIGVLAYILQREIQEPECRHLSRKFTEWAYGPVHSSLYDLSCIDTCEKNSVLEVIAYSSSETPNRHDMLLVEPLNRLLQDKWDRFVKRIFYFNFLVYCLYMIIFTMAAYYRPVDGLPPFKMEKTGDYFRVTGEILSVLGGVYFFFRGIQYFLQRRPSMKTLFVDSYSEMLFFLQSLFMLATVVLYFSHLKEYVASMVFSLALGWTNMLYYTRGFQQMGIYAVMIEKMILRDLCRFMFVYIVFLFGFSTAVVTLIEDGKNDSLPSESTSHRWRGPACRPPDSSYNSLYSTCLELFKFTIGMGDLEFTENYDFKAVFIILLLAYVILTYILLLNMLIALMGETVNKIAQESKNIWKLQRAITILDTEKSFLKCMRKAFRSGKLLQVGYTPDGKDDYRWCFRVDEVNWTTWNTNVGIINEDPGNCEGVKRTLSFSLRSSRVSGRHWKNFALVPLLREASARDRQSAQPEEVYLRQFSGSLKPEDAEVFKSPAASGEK
Sequence of Thyrotropin receptor (Homo sapiens) (P16473 whole entry, looked up): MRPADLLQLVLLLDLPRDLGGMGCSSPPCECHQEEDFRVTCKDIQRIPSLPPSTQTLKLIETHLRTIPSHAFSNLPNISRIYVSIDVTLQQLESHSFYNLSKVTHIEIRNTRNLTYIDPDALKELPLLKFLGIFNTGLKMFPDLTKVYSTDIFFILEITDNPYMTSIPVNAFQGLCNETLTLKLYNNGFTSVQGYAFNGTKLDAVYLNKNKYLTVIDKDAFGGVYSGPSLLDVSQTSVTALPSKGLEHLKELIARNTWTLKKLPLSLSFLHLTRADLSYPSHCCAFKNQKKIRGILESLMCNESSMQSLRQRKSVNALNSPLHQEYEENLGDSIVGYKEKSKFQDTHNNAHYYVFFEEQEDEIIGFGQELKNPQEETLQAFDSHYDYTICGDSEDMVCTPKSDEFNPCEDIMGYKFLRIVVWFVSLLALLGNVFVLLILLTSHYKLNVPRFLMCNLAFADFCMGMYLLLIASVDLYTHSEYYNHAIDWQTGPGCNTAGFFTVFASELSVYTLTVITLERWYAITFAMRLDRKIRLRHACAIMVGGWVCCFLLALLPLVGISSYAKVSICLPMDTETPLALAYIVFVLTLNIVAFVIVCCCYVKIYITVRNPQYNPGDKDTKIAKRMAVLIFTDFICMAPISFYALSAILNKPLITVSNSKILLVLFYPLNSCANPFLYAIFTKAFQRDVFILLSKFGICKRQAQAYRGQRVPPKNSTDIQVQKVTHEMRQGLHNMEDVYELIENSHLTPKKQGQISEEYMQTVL

The first assay concerns the target Transient receptor potential cation channel subfamily V member 1 (Homo sapiens) (UniProt Q8NER1). Description: HTS Assay for Compounds that Act as Enhancers of the Vanilloid Receptor 1 (AID 488979). The conditions noted are these: TRPV1-expressing cells, enhancer of channel activity, stimulated with capsaicin at EC20; series mostly up to 41.7 µM. In short, it runs like this:
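Calcium influx kinetics via Fluo-8 (480/520 nm) in TRPV1-expressing cells, 2000/well cultured overnight at 35.5C. Compound-alone read 3 min (agonist phase), followed by EC20 capsaicin challenge for 2 min (enhancer phase).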
`O=C(O)CCC(=O)N1CCCC1C(=O)O` (stereo unspecified): the result was inactive.
Same read-out and setting: the same measure for `C=C(C)C1CC=C(C(=O)O)CC1` (stereo unspecified): “inactive”; for `NCC(O)C1CCCCCCC1` (stereo unspecified): “inactive”.
Still for that read-out and setting: the same measure for `NC(=O)CNCCC(c1ccccc1)c1ccccc1`: “inactive”.
Still for that read-out and setting: the entry for `COc1ccccc1N1CCN(CCCNc2c(C)c(=O)n(C)c(=O)n2C)CC1` is “inactive”.
Turning to `C[C@@]1(C2CCCC2)Cc2cc(OCC(=O)O)c(Cl)c(Cl)c2C1=O`, the result was inactive.
Same read-out and setting: the entry for `N[C@@H](CS(=O)O)C(=O)O` is “inactive”.
Still for that read-out and setting: the same measure for `COC(=O)C(C)(N)Cc1ccc(O)cc1` (stereo unspecified): “inactive”; for `O=C(O)/C(=C/c1c(C(=O)O)[nH]c2cc(Cl)cc(Cl)c12)c1ccccc1`: “inactive”; for `Cn1c(=O)[nH]c2ncn(C)c2c1=O`: “inactive”.
On the same count and under the same terms, the same measure for `CCCCCCCCCCCCCCCCCCOC[C@H](COP(=O)([O-])OCC[N+](C)(C)C)OC`: “inactive”.
`O=C(O)/C=C/c1ccc(O)c(O)c1`: the outcome was inactive.
Still for that read-out and setting: the entry for `N[C@@H](Cc1ccc(O)c(I)c1)C(=O)O` is “inactive”; for `NC(=O)c1cc[n+](CC2=C(C(=O)O)N3C(=O)[C@@H](NC(=O)[C@@H](c4ccccc4)S(=O)(=O)[O-])[C@H]3SC2)cc1` it is “inactive”; for `O=[N+]([O-])c1cccc2cn[nH]c12` it is “inactive”.
On the same count and under the same terms, the entry for `c1ccc2nc(C3=NCCN3)ccc2c1` is “inactive”; for `COc1ccccc1N1CCN(CCCCNC(=O)c2ccc3ccccc3c2)CC1` it is “inactive”; for `O=c1onc2n1-c1cc(Br)ccc1OC2` it is “inactive”.
With `CC(C)NC[C@H](O)COc1ccc(CC(N)=O)cc1`, the result was inactive.
On the same count and under the same terms, the same measure for `NC(N)=NC(N)=Nc1ccccc1`: “inactive”; for `C#CCn1c(=O)c2c(ncn2C)n(C)c1=O`: “inactive”.
The same measure, in the same setting: the same measure for `O=C(OCCN1CCOCC1)C1(c2ccccc2)CCCCC1`: “inactive”.
For the molecule `CO/N=C(\C(=O)N[C@@H]1C(=O)N2C(C(=O)O)=C(CSc3nc(=O)c(O)nn3C)CSC12)c1csc(N)n1` (stereo partly specified), the result was inactive.
Still for that read-out and setting: the same measure for `Nc1ccc(-c2nc3ccc(-c4nc5ccc(N)cc5[nH]4)cc3[nH]2)cc1`: “inactive”; for `CCC(=O)N1CCN(C(=O)c2ccccc2)CC1`: “inactive”; for `Nc1ccc(N2C(=O)c3ccccc3C2=O)c(Cl)c1`: “inactive”.
The same measure, in the same setting: the same measure for `NC(N)=N[C@@H](CCC(=O)O)C(=O)O`: “inactive”.
The same measure, in the same setting: the same measure for `CC1CCN(CC[C@H]2CCCN2S(=O)(=O)c2cccc(O)c2)CC1`: “inactive”.
Take `Cc1nc(N=Nc2ccc(S(=O)(=O)O)cc2S(=O)(=O)O)c(COP(=O)(O)O)c(C=O)c1O`: the outcome was inactive.
The same measure, in the same setting: the entry for `CC(C)Cn1c(=O)n(C)c(=O)c2[nH]cnc21` is “inactive”; for `NCCCNCCCCNCCCN` it is “inactive”; for `CCCCCCCCCC[Si](C)(C)CCC(=O)NC(Cc1ccc(C)cc1)c1ccccc1` (stereo unspecified) it is “inactive”.
Still for that read-out and setting: the entry for `CNc1ncnc2c1ncn2[C@H]1C[C@H](OP(=O)(O)O)[C@@H](COP(=O)(O)O)O1` is “inactive”; for `NCCS(=O)O` it is “inactive”.
Still for that read-out and setting: the entry for `N=C(N)SCCN` is “inactive”; for `NC1(C(=O)O)CC1` it is “inactive”.
For the molecule `O=C(O)c1cc(=O)cc(C(=O)O)[nH]1`, the outcome was inactive.
In the case of `c1ccc(C2CN3CCSC3=N2)cc1` (stereo unspecified), the outcome was inactive.

Another assay has as its target Thyrotropin receptor (Homo sapiens) (UniProt P16473). Nature of the assay: qHTS Assay for Antagonists of the Thyroid Stimulating Hormone Receptor (AID 488980). The conditions noted are these: TSHR-expressing cells, cAMP antagonist read-out; series mostly up to 57.5 µM. In short, it runs like this: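 Readout is cAMP by HTRF competition between cellular cAMP and cAMP-d2 for a cryptate-labelled antibody. Antagonism was assessed in TSHR-transfected HEK293 cells stimulated with 4 nM TSH (EC80, final) in the presence of RO 20-1724.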
On to `O=C(O)CCC(=O)N1CCCC1C(=O)O` (stereo unspecified), for which the outcome was inactive.
As for `C=C(C)C1CC=C(C(=O)O)CC1` (stereo unspecified), the outcome was inactive.
Still for that read-out and setting: the entry for `NCC(O)C1CCCCCCC1` (stereo unspecified) is “inactive”; for `NC(=O)CNCCC(c1ccccc1)c1ccccc1` it is “inactive”; for `COc1ccccc1N1CCN(CCCNc2c(C)c(=O)n(C)c(=O)n2C)CC1` it is “inactive”.
On the same count and under the same terms, the entry for `C[C@@]1(C2CCCC2)Cc2cc(OCC(=O)O)c(Cl)c(Cl)c2C1=O` is “inactive”.
The same measure, in the same setting: the same measure for `N[C@@H](CS(=O)O)C(=O)O`: “inactive”.
Take `COC(=O)C(C)(N)Cc1ccc(O)cc1` (stereo unspecified): the result was inactive.
In the case of `O=C(O)/C(=C/c1c(C(=O)O)[nH]c2cc(Cl)cc(Cl)c12)c1ccccc1`, the outcome was inactive.
Turning to `Cn1c(=O)[nH]c2ncn(C)c2c1=O`, the outcome was inactive.
On the same count and under the same terms, the same measure for `CCCCCCCCCCCCCCCCCCOC[C@H](COP(=O)([O-])OCC[N+](C)(C)C)OC`: “inactive”; for `O=C(O)/C=C/c1ccc(O)c(O)c1`: “inactive”.
Consider `N[C@@H](Cc1ccc(O)c(I)c1)C(=O)O`, for which the result was inactive.
Same read-out and setting: the same measure for `NC(=O)c1cc[n+](CC2=C(C(=O)O)N3C(=O)[C@@H](NC(=O)[C@@H](c4ccccc4)S(=O)(=O)[O-])[C@H]3SC2)cc1`: “inactive”; for `O=[N+]([O-])c1cccc2cn[nH]c12`: “inactive”; for `c1ccc2nc(C3=NCCN3)ccc2c1`: “inactive”.
As to `COc1ccccc1N1CCN(CCCCNC(=O)c2ccc3ccccc3c2)CC1`, the outcome was inactive.
Same read-out and setting: the same measure for `O=c1onc2n1-c1cc(Br)ccc1OC2`: “inactive”.
On the same count and under the same terms, the same measure for `CC(C)NC[C@H](O)COc1ccc(CC(N)=O)cc1`: “inactive”; for `NC(N)=NC(N)=Nc1ccccc1`: “inactive”.
Same read-out and setting: the entry for `C#CCn1c(=O)c2c(ncn2C)n(C)c1=O` is “inactive”; for `O=C(OCCN1CCOCC1)C1(c2ccccc2)CCCCC1` it is “inactive”; for `CO/N=C(\C(=O)N[C@@H]1C(=O)N2C(C(=O)O)=C(CSc3nc(=O)c(O)nn3C)CSC12)c1csc(N)n1` (stereo partly specified) it is “inactive”.
For `Nc1ccc(-c2nc3ccc(-c4nc5ccc(N)cc5[nH]4)cc3[nH]2)cc1`, the outcome was inactive.
The same measure, in the same setting: the same measure for `CCC(=O)N1CCN(C(=O)c2ccccc2)CC1`: “inactive”; for `Nc1ccc(N2C(=O)c3ccccc3C2=O)c(Cl)c1`: “inactive”.
With `NC(N)=N[C@@H](CCC(=O)O)C(=O)O`, the result was inactive.
On the same count and under the same terms, the same measure for `CC1CCN(CC[C@H]2CCCN2S(=O)(=O)c2cccc(O)c2)CC1`: “inactive”; for `Cc1nc(N=Nc2ccc(S(=O)(=O)O)cc2S(=O)(=O)O)c(COP(=O)(O)O)c(C=O)c1O`: “inactive”.
Regarding `CC(C)Cn1c(=O)n(C)c(=O)c2[nH]cnc21`, the outcome was inactive.
Same read-out and setting: the same measure for `NCCCNCCCCNCCCN`: “inactive”.
On the same count and under the same terms, the entry for `CCCCCCCCCC[Si](C)(C)CCC(=O)NC(Cc1ccc(C)cc1)c1ccccc1` (stereo unspecified) is “inactive”; for `CNc1ncnc2c1ncn2[C@H]1C[C@H](OP(=O)(O)O)[C@@H](COP(=O)(O)O)O1` it is “inactive”.
With `NCCS(=O)O`, the outcome was inactive.
As to `N=C(N)SCCN`, the outcome was inactive.
The same measure, in the same setting: the entry for `NC1(C(=O)O)CC1` is “inactive”.
The same measure, in the same setting: the entry for `O=C(O)c1cc(=O)cc(C(=O)O)[nH]1` is “inactive”; for `c1ccc(C2CN3CCSC3=N2)cc1` (stereo unspecified) it is “inactive”.
